Source: PubChem BioAssay

What follows are compounds tested against Alpha-2C adrenergic receptor (Homo sapiens) (UniProt P18825) (assay: compounds altering alpha2C-coupled GIRK flux – cell-based, HEK293 alpha2C/GIRK1/2, thallium flux, primary screen (AID 624;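 note: slope of fluorescence ratio to pre-addition baseline per second over 15 to 24 s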)). Conditions: thallium flux BTC fluorescence, at 10 µM, actives lie on both sides;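 active = fluorescence slope after compound addition differing from the mean of all screened samples at 99.7% confidence, in either direction; inactive = the rest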.
Alpha-2C adrenergic receptor (Homo sapiens), sequence (P18825 whole entry, looked up): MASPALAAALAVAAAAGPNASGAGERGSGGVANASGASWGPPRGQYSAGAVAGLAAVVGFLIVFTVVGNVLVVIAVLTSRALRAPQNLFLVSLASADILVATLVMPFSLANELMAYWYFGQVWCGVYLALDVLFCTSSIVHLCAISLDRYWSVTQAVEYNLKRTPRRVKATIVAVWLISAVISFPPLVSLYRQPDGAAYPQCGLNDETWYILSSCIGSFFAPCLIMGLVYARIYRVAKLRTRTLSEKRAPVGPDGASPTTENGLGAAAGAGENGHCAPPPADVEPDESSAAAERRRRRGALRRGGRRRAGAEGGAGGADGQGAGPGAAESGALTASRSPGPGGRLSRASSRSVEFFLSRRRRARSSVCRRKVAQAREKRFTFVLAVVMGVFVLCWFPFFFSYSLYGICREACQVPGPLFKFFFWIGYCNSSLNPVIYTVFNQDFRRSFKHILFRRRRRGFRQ

slope, inactive:
NS(=O)(=O)c1cc2c(cc1Cl)NC(CSCc1ccccc1)=NS2(=O)=O 0.00625, Nc1ccc(S(=O)(=O)Nc2ccccn2)cc1 0.00448, CC(=O)Oc1cccc2c1C(=O)c1c(OC(C)=O)cc(C(=O)O)cc1C2=O 0.00622, OCC(O)CN1CCN(c2ccccc2)CC1 (stereo not drawn) 0.00502, O=C(NC1(C(F)(F)F)C(=O)Nc2c1c(=O)[nH]c(=O)n2Cc1ccco1)C1CCCCC1 (stereo not drawn) 0.00536, CCN(CC)CC#CCOC(=O)C(O)(c1ccccc1)C1CCCCC1 (stereo not drawn) 0.00459, CN1[C@@H](CC(=O)c2ccccc2)CCC[C@H]1C[C@H](O)c1ccccc1 0.00528, O=C(O)c1ccccc1Nc1cccc(C(F)(F)F)c1 0.00472, O=[N+]([O-])c1cccc2cn[nH]c12 0.00537, COc1cccc(-c2nnc3sc(C4CCCCC4)nn23)c1 0.00489, CNCCCC1c2ccccc2C=Cc2ccccc21 0.00425, CC(C)(C)NCC(O)COc1cccc2c1C[C@H](O)[C@H](O)C2 (stereo partly drawn) 0.00396, CCOC(=O)CSC1=C(C#N)C(=O)NC(c2ccc(OC)c(OC)c2)S1 (stereo not drawn) 0.00555, COc1ccc2nc(S(=O)Cc3ncc(C)c(OC)c3C)[nH]c2c1 (stereo not drawn) 0.00367, Cc1cc(C)c(C#N)c(SCc2[nH]nc3c2C(c2ccccc2)C(C#N)=C(N)O3)n1 (stereo not drawn) 0.00484, O/N=C/c1ccc(OCC(O)COc2ccc(/C=N/O)cc2)cc1 0.00891, CC(C)(C)OC(=O)N1CC=C2C(C#N)=C(N)C(C#N)(C#N)[C@H](c3cccnc3)[C@H]2C1 0.00436, Oc1c(I)cc(I)c2cccnc12 0.00528, CCCCOc1ccc(C(=O)CCN2CCCCC2)cc1 0.00405, CN(C)c1nc(OCCOC(=O)Nc2ccc(Cl)cc2Cl)nc(N(C)C)n1 0.00682, CCOC(=O)c1c(C)n(C)c2ccc(OC)c(NC(=O)CCN3CCSCC3)c12 0.00572, CC(C)(C)n1cnc2cc(NS(=O)(=O)c3ccc(Br)cc3)ccc21 0.00461, Cn1c([N+](=O)[O-])cnc1COC(N)=O 0.00486
